# Test results from PubChem BioAssay AID1850 (Southern Research Specialized Biocontainment Screening …, 2009).
# Where “and” joins values, the source holds several entries; their conditions need not be identical. Identical values can stand only once. In all, about 310,000 compounds went through this assay and about 1,000 (0.32%) were called active. No rule for the calls is given here. A selection follows. Results with a measured potency or affinity are listed apart.
# Assay: PhoP regulon inhibitors, Salmonella typhi PhoP promoter GFP reporter, confirmatory (AID 1850);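 also: 0% = induced wells with vehicle and 100% = uninduced wells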
# Conditions: fluorescence, 4 h, at 50 µM, active compounds read high
row,Compound,inhibition
1,CCc1ccccc1NNC(=O)c1cc(C)on1,-26.6% (inactive)
2,Cc1cc(OCC(=O)N2CCC(C(=O)O)(c3ccccc3)CC2)c2c(C)c(C)c(=O)oc2c1,1.07% (inactive)
3,O=C(Cn1cnc2c(oc3ccccc32)c1=O)N1CCCc2ccccc21,1.66% (inactive)
4,Cc1cc(NC(=O)c2cccc(S(=O)(=O)N3CC(c4ccccc4)CC3=O)c2)no1 (stereo not given),-38.2% (inactive)
5,O=C1CC(C(=O)Nc2ccccc2)S/C(=N\NC(=O)c2ccccc2Cl)N1 (stereo not given),21.9% (inactive)
6,OC(c1cc(-c2ccc(C(F)(F)F)cc2)nc(C(F)(F)F)c1)C1CCCCN1 (stereo not given),-0.73% (inactive)
7,O=C(O)c1cc(C(F)(F)F)nc2c(C(F)(F)F)cccc12,-2.04% (inactive)
8,OC(c1cc(C(F)(F)F)nc2c(Cl)cc(Cl)cc12)C1CCCCN1 (stereo not given),0.54% (inactive)
9,COc1ccc(OC)c(C(O)C2CCCCN2)c1 (stereo not given),-3.76% (inactive)
10,COc1ccc(C2Cc3ccccc3C(=O)O2)cc1 (stereo not given),7.74% (inactive)
11,CSCCC(NC(N)=O)C(=O)NCc1cccc(Cl)c1 (stereo not given),3.4% (inactive)
12,CN(C(=O)c1ccco1)c1nc(-c2ccccc2)cs1,-0.59% (inactive)
13,CN(C)C(=O)c1cn(-c2ccccc2)nc1-c1cc2ccccc2oc1=O,-9.39% (inactive)
14,CSC1=NC(C)(C)C=C(/C=C/c2ccc(Cl)cc2Cl)N1,4.11% (inactive)
15,Clc1ccc(/C=C/c2nc3ccccc3[nH]2)c(Cl)c1,7.7% (inactive)
16,CC(c1ccccc1)N1CC(C(=O)NC2CCCC2)CC1=O (stereo not given),-13.4% (inactive)
17,CCOC(=O)CC1(NC(=O)C2CCC(=O)N(Cc3ccccc3F)C2)CCCCC1 (stereo not given),-14.3% (inactive)
18,CN(C)CCCN(C(=O)c1ccco1)c1nc2c(F)cc(F)cc2s1,1.38% (inactive)
19,CCn1cc(C(=O)O)c(=O)c2cc(F)c(N3CCN(C(=S)NC(=O)c4ccccc4Cl)CC3)cc21,11.6% (inactive)
20,CCn1cc(C(=O)O)c(=O)c2cc(F)c(N3CCN(C(=S)NC(=O)c4ccccc4Br)CC3)cc21,-18.1% (inactive)
21,Cc1cc(S(=O)(=O)Nc2ccc(C(=O)N3CCN(c4ccccc4O)CC3)cc2)ccc1F,-8.67% (inactive)
22,COc1ccc(Cn2cc(F)c(=O)n(C)c2=O)cc1[N+](=O)[O-],4.35% (inactive)
23,Cc1ccc(S(=O)(=O)N2CCCC(C(=O)NCC3COCCO3)C2)cc1 (stereo not given),-3.93% (inactive)
24,O=C(N/N=C\c1ccc(O)c([N+](=O)[O-])c1)C1COc2ccccc2O1 (stereo not given),1.19% (inactive)

row,Compound,inhibition
1,COc1cc([N+](=O)[O-])cc(/C=N\NC(=O)C2COc3ccccc3O2)c1O (stereo not given),16.3% (inactive)
2,O=C(N/N=C/c1cccc([N+](=O)[O-])c1)C1COc2ccccc2O1 (stereo not given),-0.57% (inactive)
3,O=C(N/N=C\c1ccc(-c2ccccc2[N+](=O)[O-])o1)C1COc2ccccc2O1 (stereo not given),6.46% (inactive)
4,CCOC(=O)C1(Cc2ccccc2C(F)(F)F)CCN(Cc2ccon2)CC1,-14.2% (inactive)
5,O=C(Cn1cnc(S(=O)(=O)N2CCCC2)c1)Nc1cccc(Br)c1,-2.76% (inactive)
6,O=C(Nn1cnnc1)c1ccccc1-c1ccccc1,9.02% (inactive)
7,COc1cccc(-c2ccc3nnc(SCC(=O)N4CCCC4)n3n2)c1,1.13% (inactive)
8,CCN1C(=O)NC(c2ccc(Cl)cc2)C2=C1CCCC2=O (stereo not given),-16.4% (inactive)
9,OCCN1CCN(CC(O)COC(c2ccc(F)cc2)c2ccc(F)cc2)CC1 (stereo not given),-5.69% (inactive)
10,O=C(CN1CCCC1)N1CCCC(c2ccc(F)cc2)c2ccc(F)cc21 (stereo not given),-12.7% (inactive)
11,N/C(CC(=O)Nc1ccc(F)c(Cl)c1)=N\OC(=O)c1cccs1,-6.75% (inactive)
12,CC(=O)Cc1nsc(Nc2ccc(C)cc2)n1,0.05% (inactive)
13,COC(=O)c1cc(-c2cccc([N+](=O)[O-])c2)c2c(=O)n(C)c(=O)n(C)c2n1,0.74% (inactive)
14,CC1CCC(C(C)C)C(OC(=O)CSc2nccc(=O)[nH]2)C1 (stereo not given),-9.72% (inactive)
15,CC1CCC(C(C)C)C(OC(=O)Cn2c(-c3ccc(Br)cc3)[n+](C)c3ccccc32)C1 (stereo not given),-12.1% (inactive)
16,CC1CCC(C(C)C)C(OC(=O)COC(=O)c2ccc(N)cc2)C1 (stereo not given),-3.86% (inactive)
17,CC1CCC(C(C)C)C(OC(=O)Cn2c(-c3ccccc3)[n+](C)c3ccccc32)C1 (stereo not given),7.04% (inactive) and -8.34% (inactive)
18,CC1CCC(C(C)C)C(OC(=O)COC(=O)c2ccccc2N)C1 (stereo not given),-3.26% (inactive)
19,CC1CCC(C(C)C)C(OC(=O)Cn2c(-c3ccc(F)cc3)[n+](C)c3ccccc32)C1 (stereo not given),9.13% (inactive)
20,CCOC(=O)c1cnc2ccc(OC)cc2c1NCCN1CCOCC1,-3.63% (inactive)
21,COc1ccc(OC)c(NC(=O)c2nnn(CC(=O)Nc3ccc4c(c3)OCO4)c2N)c1,-17.1% (inactive)
22,CN(C(=O)C1CCN(S(=O)(=O)c2cccs2)CC1)C1CCCCC1,-11.4% (inactive)
23,CCCCOc1ccc(CCN)cc1Cl,-8.19% (inactive)
24,CCC(C)(C)c1ccc(OCCCC[n+]2cccc(C)c2C)c(C(C)(C)CC)c1,9.55% (inactive)

row,Compound,inhibition
1,CCCCCc1ccc(OCCCC[n+]2ccc(C)cc2)c(CCCCC)c1,-3.58% (inactive)
2,CCC(C)(C)c1ccc(OCCCC[n+]2ccc(C)cc2)c(C(C)(C)CC)c1,6.7% (inactive)
3,Cc1cc(=O)oc2cc(OCCCC[n+]3ccccc3)ccc12,-6.05% (inactive)
4,CC(=O)Nc1ccc(OCCC[n+]2cccc(C(=O)[O-])c2)cc1,5.76% (inactive)
5,CC(=O)Nc1ccc(OCCC[n+]2ccccc2)cc1,-5.56% (inactive)
6,Cc1ccc[n+](Cc2ccc([N+](=O)[O-])cc2)c1,-2.48% (inactive)
7,COc1ccc(N(C(C)C(=O)N/N=C/c2ccc(OCC(C)C)cc2)S(C)(=O)=O)cc1 (stereo not given),-7.5% (inactive)
8,O=c1[nH]c(=O)n(C2CCCCCC2)c(O)c1C=NCc1cccnc1,0.08% (inactive)
9,Cn1nc(CC(=O)Nc2ncc(Br)s2)c2ccccc2c1=O,-7.27% (inactive)
10,COc1ccc(S(=O)(=O)N2CCCC(C(=O)NC3CC3)C2)cc1Cl (stereo not given),4.9% (inactive)
11,CC1CCCN(C2=NC(=O)/C(=C/c3cn(-c4ccccc4)nc3-c3cccc(S(=O)(=O)N(C)C)c3)S2)C1 (stereo not given),-7.62% (inactive)
12,Cc1cc(Br)c(NC(=O)COC(=O)CSc2nnc(-c3ccc(Cl)cc3)o2)c(Br)c1,6% (inactive)
13,Cc1ccc(S(=O)(=O)NCCC(=O)Nc2ccc(Cl)c(Cl)c2)cc1,-0.17% (inactive)
14,COCc1cc(=O)n2[nH]c(N)nc2n1,6.29% (inactive)
15,CCOC(=O)[C@@H]1[C@H]2COc3cc(OC)ccc3[C@@H]2N2C(=O)N(c3ccc(C)cc3)C(=O)[C@]12C,-2.59% (inactive)
16,CC[n+]1c(/C=C/N(C)c2ccccc2)sc2ccc(Cl)cc21,-2.8% (inactive)
17,CCn1c(/C=C/N(C)c2ccccc2)[n+](CC)c2ccc(Cl)cc21,20.2% (inactive)
18,Cc1ccc(SCC(=O)NCCSC(C)(C)C)cc1,-5.44% (inactive)
19,CC(=O)Nc1ccc(S(=O)(=O)NCCCc2ccccc2)cc1,-4.81% (inactive)
20,Cc1ccc2sc(N(CCCN(C)C)C(=O)c3nc4ccccc4s3)nc2c1C,11.1% (inactive)
21,Cc1ccc2nc(N(CCCN(C)C)C(=O)c3ccc(Br)s3)sc2c1,4.27% (inactive)
22,CC(NCc1ccccc1Cl)C(O)c1ccccc1 (stereo not given),3.04% (inactive)
23,CSc1ccc(CNC(C)C(O)c2ccccc2)cc1 (stereo not given),20.7% (inactive)
24,CC(NCc1ccc(Cl)cc1)C(O)c1ccccc1 (stereo not given),32.7% (inactive)

row,Compound,inhibition
1,CC(NCc1ccc(Cl)cc1Cl)C(O)c1ccccc1 (stereo not given),-10% (inactive)
2,CCOc1ccc(-c2nc(CSCC(=O)NC3CC3)c(C)o2)cc1,5.51% (inactive)
3,O=C(Nc1cc(Cl)ccc1-n1cncn1)c1ccc(F)c(S(=O)(=O)N2CCOCC2)c1,6.99% (inactive)
4,CC(C)c1ccc(NC(=S)N2CCN(Cc3ccccc3)CC2)cc1,14.4% (inactive)
5,COc1ccc(CC(=O)N2CCC(Nc3nc4ccccc4n3Cc3ccc(F)cc3)CC2)cc1,8.15% (inactive)
6,COc1ccc(CNc2nc3ccccc3n2CCN2CCOCC2)cc1,14.4% (inactive)
7,CC(C)=C(NC(=O)c1ccccc1Br)C(=O)NCCc1nc2ccccc2[nH]1,3.02% (inactive)
8,Cc1ccccc1Nc1nc(Nc2ccccc2C)nc(SC2=NCCS2)n1,5.86% (inactive)
9,OC(CNCC(c1ccc(Cl)cc1Cl)c1c[nH]c2ccccc12)c1ccccc1 (stereo not given),-5.36% (inactive)
10,CCCCNC(=S)NCC(c1ccccc1)c1c[nH]c2ccccc12 (stereo not given),0.6% (inactive)
11,O=C(O)CCN1C(=O)c2ccc(NC(=O)C(c3ccccc3)c3ccccc3)cc2C1=O,3.59% (inactive)
12,Cn1c(=O)c2c(ncn2CC(=O)Nc2nc(-c3ccccc3Cl)cs2)n(C)c1=O,21.1% (inactive)
13,Cc1cc(C)c2c(N)c3cccc(C)c3nc2n1,-7.17% (inactive)
14,CCc1ccc2nc3nc(C)cc(C)c3c(N)c2c1,-15% (inactive)
15,CC(=O)c1ccc(NC(=O)CSc2nc(N)c3cc4c(nc3n2)CCCC4)cc1,-7.23% (inactive)
16,Cc1cc(C)c(OCC(=O)OCC(=O)NCCC2=CCCCC2)c(C)c1,1.39% (inactive)
17,CC12CN3CCN(C1)CC(C)(C3)C2=NN,6.55% (inactive)
18,NC(=S)N/N=C/c1c(O)ccc2ccccc12,-1.9% (inactive)
19,O=c1c2ccccc2nc(N/N=C/c2ccc(O)cc2)n1O,10.2% (inactive)
20,O=C(N/N=C\c1c(O)ccc2ccccc12)c1ccc(O)cc1,-4.79% (inactive)
21,Oc1ccc2ccccc2c1/C=N/Nc1ccccc1,-3.44% (inactive)
22,Cc1ccccc1/C=N/Nc1nc2ccccc2c(=O)n1O,-20.3% (inactive)
23,Cc1ccc(C(=O)N/N=C/c2c(O)ccc3ccccc23)cn1,-2.29% (inactive)
